The values that follow come from PubChem BioAssay (EPA / NIEHS).

Read-out in assay [1]: Monocyte Chemoattractant Protein-1 (MCP1), CCL2 (gene 6347)
Kind of assay: BSK_LPS_MCP1: BioMAP Diversity Plus: LPS Assay for Monocyte Chemoattractant Protein-1 (MCP1) Biomarker Activity (AID 2283081). The conditions noted are these: primary human HUVEC with PBMC; actives raise or lower the signal. The method in brief:
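HUVEC plus PBMC co-culture (human primary cells, LPS system) exposed to test chemical for 24 h; MCP-1 measured by ELISA. Bidirectional curve fitting against DMSO baseline; parallel SRB total-protein staining flags overt cytotoxicity.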

Assay [2] can be described thus: BSK_LPS_PGE2: BioMAP Diversity Plus: LPS Assay for Prostaglandin E2 (PGE2) Biomarker Activity (AID 2283082). As to conditions: primary human HUVEC with PBMC; actives raise or lower the signal. The method in brief:
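Endpoint derived from bidirectional curve fitting versus DMSO of ELISA-measured PGE2 in LPS-stimulated human primary vascular co-culture (HUVEC with PBMC) harvested at 24 h.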

Read-out in assay [3]: Macrophage colony-stimulating factor (MCSF), CSF1 (gene 1435)
Nature of the assay: BSK_LPS_MCSF: BioMAP Diversity Plus: LPS Assay for Macrophage colony-stimulating factor (MCSF) Biomarker Activity (AID 2283083). As to conditions: primary human HUVEC with PBMC; actives raise or lower the signal. A digest of the protocol: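 Human umbilical vein endothelial cells co-cultured with peripheral blood mononuclear cells were exposed to compound for 24 h. M-CSF levels were measured by ELISA, and bidirectional curve fitting used DMSO as the negative control and baseline.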

Read-out in assay [4]: Tissue Factor, F3 (gene 2152)
Kind of assay: BSK_LPS_TissueFactor: BioMAP Diversity Plus: LPS Assay for Tissue Factor Biomarker Activity (AID 2283084). As to conditions: primary human HUVEC with PBMC; actives raise or lower the signal. A digest of the protocol:
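Human umbilical vein endothelial cells co-cultured with peripheral blood mononuclear cells were dosed and stimulated with LPS. Cell-surface CD142 was quantified by ELISA at 24 h. Activity was fitted bidirectionally against DMSO baseline.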

Read-out in assay [5]: Tumor necrosis factor (Homo sapiens) (UniProt P01375)
Kind of assay: BSK_LPS_TNFa: BioMAP Diversity Plus: LPS Assay for Tumour Necrosis Factor alpha (TNFa) Biomarker Activity (AID 2283085). As to conditions: primary human HUVEC with PBMC; actives raise or lower the signal. The method in brief: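 Primary human vascular co-culture of HUVEC and PBMC; TNFa ELISA 24 h after treatment, analysed as increase or decrease relative to DMSO control.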

Read-out in assay [6]: Vascular cell adhesion molecule 1 (VCAM1), VCAM1 (gene 7412)
Nature of the assay: BSK_LPS_VCAM1: BioMAP Diversity Plus: LPS Assay for Vascular cell adhesion molecule 1 (VCAM1) Biomarker Activity (AID 2283086). The conditions noted are these: primary human HUVEC with PBMC; actives raise or lower the signal. The method in brief: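 Primary human vascular co-culture (umbilical vein endothelium plus PBMC) stimulated with LPS received chemical; 24 h later VCAM-1 was read by ELISA. Overt cytotoxicity was assessed by sulforhodamine B staining of parallel cultures at the same time point.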

Read-out in the next assay: CD40, CD40 (gene 958)
Kind of assay: BSK_SAg_CD40: BioMAP Diversity Plus: SAg Assay for CD40 Biomarker Activity (AID 2283088). The conditions noted are these: primary human HUVEC with PBMC; actives raise or lower the signal. A digest of the protocol: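 Human umbilical vein endothelial cells co-cultured with PBMC; CD40 levels measured by ELISA with fluorescence read-out 24 h after chemical dosing. Gain or loss of signal fitted bidirectionally against DMSO baseline.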

Read-out in another assay: CD69, CD69 (gene 969)
Nature of the assay: BSK_SAg_CD69: BioMAP Diversity Plus: SAg Assay for CD69 Biomarker Activity (AID 2283089).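 On AC50: cell surface CD69 protein quantified by ELISA with fluorescence detection.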 As to conditions: primary human HUVEC with PBMC; actives raise or lower the signal. A digest of the protocol: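 Values derive from bidirectional fitting relative to DMSO vehicle. Cells: umbilical vein endothelium plus peripheral blood mononuclear cells, treated 24 h before fluorescent ELISA for CD69.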

Read-out in assay [7]: Monocyte Chemoattractant Protein-1 (MCP1), CCL2 (gene 6347)
Kind of assay: BSK_SAg_MCP1: BioMAP Diversity Plus: SAg Assay for Monocyte Chemoattractant Protein-1 (MCP1) Biomarker Activity (AID 2283090). The conditions noted are these: primary human HUVEC with PBMC; actives raise or lower the signal. A digest of the protocol:
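MCP-1 levels in the endothelial–PBMC SAg co-culture were quantified by ELISA at 24 h post-dosing; both increases and decreases versus DMSO scored. Cytotoxicity monitored by SRB total protein in parallel cultures.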

Read-out in assay [8]: E-selectin (Homo sapiens) (UniProt P16581)
Kind of assay: BSK_SAg_Eselectin: BioMAP Diversity Plus: SAg Assay for Eselectin Biomarker Activity (AID 2283091). The conditions noted are these: primary human HUVEC with PBMC; actives raise or lower the signal. A digest of the protocol: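 HUVEC co-cultured with PBMC, compound dosed then read at 24 h; E-selectin measured by ELISA. Activity fitted bidirectionally against DMSO as negative control and baseline.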

Read-out in assay [9]: Monokine induced gamma interferon (MIG), CXCL9 (gene 4283)
Kind of assay: BSK_SAg_MIG: BioMAP Diversity Plus: SAg Assay for Monokine induced gamma interferon (MIG) Biomarker Activity (AID 2283092). The conditions noted are these: primary human HUVEC with PBMC; actives raise or lower the signal. A digest of the protocol: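 Values reflect bidirectional fitting of ELISA-measured MIG against DMSO vehicle, taken 24 h after dosing of a co-culture of human umbilical vein endothelial cells and peripheral blood mononuclear cells.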

Assay [10] can be described thus: BSK_SAg_PBMCCytotoxicity: PBMC Cytotoxicity Assessment in the BioMAP Diversity Plus: SAg Assay (AID 2283093).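 Further: PBMC viability measured as Alamar Blue reduction fluorescence at 546/580 nm; fitted both ways against DMSO so a hit may be loss or gain of signal.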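 On AC50: PBMC superantigen activated with SEB plus TSST-1 one hour after compound addition.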 As to conditions: primary human HUVEC with PBMC. A digest of the protocol:
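Human umbilical vein endothelial cells co-cultured with PBMC; PBMC (75,000/well) pre-treated with compound 1 h, then activated with SEB and TSST-1 (20 ng/mL final each) for 90 h. Alamar Blue added 6 h, fluorescence 546/580 nm; bidirectional fit versus DMSO.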

Read-out in assay [11]: Interleukin-8 (IL8), CXCL8 (gene 3576)
Kind of assay: BSK_SAg_IL8: BioMAP Diversity Plus: SAg Assay for Interleukin-8 (IL8) Biomarker Activity (AID 2283094). As to conditions: primary human HUVEC with PBMC; actives raise or lower the signal. The method in brief: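 In this co-culture of human umbilical vein endothelium with peripheral blood mononuclear cells, IL-8 is assayed by ELISA at 24 h. DMSO serves as baseline for bidirectional curve fitting.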

A short description of assay [12]: BSK_SAg_Proliferation: Cell Proliferation Assessment in the BioMAP Diversity Plus: SAg Assay (AID 2283095).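 Further: relative cell number as total protein by SRB absorbance in sub-confluent culture.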 As to conditions: primary human HUVEC with PBMC. A digest of the protocol:
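Readout is SRB-stained protein (560 nm) in a primary human HUVEC and PBMC co-culture; sub-confluent cultures are read at 96 h. Activity is fitted bidirectionally using DMSO as baseline.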

The nature of assay [13]: BSK_SAg_SRB: Viability Assessment in the BioMAP Diversity Plus: SAg Assay (AID 2283096).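 Further: cells read one day after compound addition; hits may be either gain or loss of signal compared with DMSO.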 The conditions noted are these: primary human HUVEC with PBMC. The method in brief: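 Endothelial/PBMC primary human co-culture; compound 24 h; fix 10% TCA, stain 0.1% SRB, A560; protein content as cytotoxicity proxy; bidirectional curve fit, DMSO = baseline.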
Assay [14] deals with human CYP2C9, CYP2C9 (gene 1559) (UniProt P11712). Nature of the assay: NVS_ADME_hCYP2C9: NovaScreen (NVS) CYP450-related Enzyme Activity (ADME) Assay for human CYP2C9 (AID 2283108; active means hit-call score of the fitted dose curve at least 0.9, where 1 is the maximum). The method in brief: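 Cell-free assay of recombinant human CYP2C9 produced in Sf9 cells, with enzyme activity read by fluorescence intensity 0.75 h after compound addition. Loss of signal versus an acetonitrile negative control indicates inhibition. Primary screen used 10 uM in duplicate; actives were retested in concentration series.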

For assay [15], the target named is Cytochrome P450 2C19 (Homo sapiens) (UniProt P33261). Kind of assay: NVS_ADME_hCYP2C19: NovaScreen (NVS) CYP450-related Enzyme Activity (ADME) Assay for human CYP2C19 (AID 2283113; active means hit-call score of the fitted dose curve at least 0.9, where 1 is the maximum;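 further: potency for inhibition seen as loss of fluorescent signal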). The method in brief: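 Cell-free assay of recombinant human CYP2C19 expressed in insect cells, with a fluorogenic substrate; fluorescence intensity read 1 hour after dosing. Loss of signal relative to acetonitrile negative control indicates inhibition. Primary screen at 10 uM in duplicate, then concentration series.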

“And” between values parts separate entries of the source, which are not always exact repeats. Equal entries are not always repeated. Results filed as inconclusive are left out. Some structures have more than one record in an assay (separate samples or runs), and their calls can disagree. The source made the active and inactive calls. How the source made its calls, unless noted: active means hit-call score of the fitted dose curve at least 0.9, where 1 is the maximum; inactive means score below 0.9.

Sequence of E-selectin (Homo sapiens) (P16581 whole entry, looked up): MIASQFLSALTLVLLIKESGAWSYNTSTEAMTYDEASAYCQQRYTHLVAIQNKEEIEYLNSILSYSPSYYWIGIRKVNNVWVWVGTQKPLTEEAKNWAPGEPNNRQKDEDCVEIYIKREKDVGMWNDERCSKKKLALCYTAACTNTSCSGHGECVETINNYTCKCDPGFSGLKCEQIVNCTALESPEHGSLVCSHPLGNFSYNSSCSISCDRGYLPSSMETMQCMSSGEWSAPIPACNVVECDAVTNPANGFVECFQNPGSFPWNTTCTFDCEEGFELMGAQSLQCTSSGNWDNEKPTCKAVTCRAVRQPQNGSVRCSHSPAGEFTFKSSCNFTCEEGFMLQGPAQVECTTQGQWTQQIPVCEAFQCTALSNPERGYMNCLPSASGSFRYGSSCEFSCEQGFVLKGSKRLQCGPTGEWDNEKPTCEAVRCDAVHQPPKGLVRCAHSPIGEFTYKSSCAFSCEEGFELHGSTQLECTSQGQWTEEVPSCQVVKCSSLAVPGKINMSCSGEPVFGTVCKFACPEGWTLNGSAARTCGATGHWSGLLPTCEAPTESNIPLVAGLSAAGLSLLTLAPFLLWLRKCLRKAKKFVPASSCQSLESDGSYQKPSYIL
Sequence of Tumor necrosis factor (Homo sapiens) (P01375 whole entry, looked up): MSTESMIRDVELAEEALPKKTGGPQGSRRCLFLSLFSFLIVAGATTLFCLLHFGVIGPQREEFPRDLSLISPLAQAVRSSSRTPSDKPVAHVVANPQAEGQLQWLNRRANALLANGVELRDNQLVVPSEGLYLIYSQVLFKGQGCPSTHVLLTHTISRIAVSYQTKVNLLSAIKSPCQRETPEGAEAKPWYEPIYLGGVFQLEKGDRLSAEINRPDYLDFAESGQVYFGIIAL
Sequence of human CYP2C9, CYP2C9 (gene 1559) (P11712 whole entry, looked up): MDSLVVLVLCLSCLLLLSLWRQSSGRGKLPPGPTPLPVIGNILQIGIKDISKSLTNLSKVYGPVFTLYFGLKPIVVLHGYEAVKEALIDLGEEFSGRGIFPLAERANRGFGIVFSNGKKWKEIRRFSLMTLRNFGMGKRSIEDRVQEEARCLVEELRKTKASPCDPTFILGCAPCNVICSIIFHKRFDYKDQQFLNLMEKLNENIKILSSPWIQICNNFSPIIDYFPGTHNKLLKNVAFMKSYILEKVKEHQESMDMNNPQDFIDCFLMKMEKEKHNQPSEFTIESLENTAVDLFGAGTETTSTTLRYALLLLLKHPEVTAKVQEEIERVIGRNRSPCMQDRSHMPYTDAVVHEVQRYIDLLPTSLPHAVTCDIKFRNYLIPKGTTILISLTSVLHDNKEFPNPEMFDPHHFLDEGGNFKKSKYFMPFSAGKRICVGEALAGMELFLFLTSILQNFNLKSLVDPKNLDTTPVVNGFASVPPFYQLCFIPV

On to `COC(=O)CCC(F)(F)C(F)(F)C(F)(F)C(F)(F)F`, for which the result in assay [1], in [2], in assay [3], in assay [4], in assay [5] and in assay [6] was inactive. Further, the outcome with CD40, CD40 (gene 958) is “inactive”; with CD69, CD69 (gene 969), “inactive”; in assay [7], “inactive”; in assay [8], “inactive”; in [9], “inactive”; in [10], “inactive”. In addition, the outcome in assay [11], in assay [12] and in assay [13] was inactive.
For `CCCCOCCOCCOC(=O)CCCCC(=O)OCCOCCOCCCC`, the outcome in [1] is “inactive”; in [2] it was “inactive”; in assay [3], “inactive”; in [4], “inactive”; in assay [6], “inactive”; with CD40, CD40 (gene 958), “inactive”. Moreover, the outcome was “inactive” with CD69, CD69 (gene 969); “inactive” in assay [7]; “inactive” in assay [8]; “inactive” in assay [9]; “inactive” in [10]; “inactive” in [11]. Besides, the outcome in assay [12] and in assay [13] was inactive. Further, the AC50 is 5.67 µM (active) in [5], 3.07 µM (active) in assay [14] and 5 µM (active) in assay [15].
Regarding `FC(F)(F)C(F)(F)C(F)(F)C(F)(F)C(F)(F)C(F)(F)C(F)(F)I`, the outcome in assay [1], in assay [2], in assay [3], in assay [4], in assay [5] and in assay [6] was inactive. For the same compound, the outcome is “inactive” in the assay with CD40, CD40 (gene 958); “inactive” with CD69, CD69 (gene 969); “inactive” in [7]; “inactive” in assay [8]; “inactive” in assay [9]; “inactive” in assay [10]. In addition, the result in [11], in assay [12] and in assay [13] was inactive.
Consider `FC(F)(F)C(F)(F)C(F)(F)C(F)(F)C(F)(F)C(F)(F)CCS`, for which the outcome in assay [1], in assay [2], in assay [3], in [4], in [5] and in assay [6] was inactive. For the same compound, the outcome with CD40, CD40 (gene 958) is “inactive”; in the assay with CD69, CD69 (gene 969), “inactive”; in assay [7] it was “inactive”; in assay [8], “inactive”; in assay [9], “inactive”; in [10], “inactive”. The result in [11], in assay [12] and in [13] was inactive.
`FC(F)(I)C(F)(F)C(F)(F)C(F)(F)I`: the outcome in assay [1], in assay [2], in assay [3], in assay [4], in assay [5] and in assay [6] was inactive. The outcome was “inactive” with CD40, CD40 (gene 958); “inactive” with CD69, CD69 (gene 969); “inactive” in [7]; “inactive” in [8]; “inactive” in assay [9]; “inactive” in assay [10]. Moreover, the outcome in assay [11] and in assay [13] was inactive. For the same compound, the AC50 is 46.7 µM (active) in the assay with CD69, CD69 (gene 969); 44.1 µM (active) in [8]; 46.9 µM (active) and 50.1 µM (active) in [10]; 30 µM (active) in [11]; 54.2 µM (active) and 54.1 µM (active) and 46.5 µM (active) in [12].
In the case of `O=C(O)C(F)(F)C(F)(F)C(F)(F)C(F)(F)C(F)(F)C(F)(F)C(F)(F)C(F)(F)C(F)(F)C(F)(F)C(F)(F)C(F)(F)C(F)(F)F`, the outcome in assay [1], in [2], in [3], in [4], in assay [5] and in assay [6] was inactive. The outcome was “inactive” with CD40, CD40 (gene 958); “inactive” in the assay with CD69, CD69 (gene 969); “inactive” in assay [7]; “inactive” in [8]; “inactive” in [9]; “inactive” in assay [10]. Also, the result in [11], in assay [12] and in assay [13] was inactive. Also, in the assay with CD40, CD40 (gene 958), the half-maximal activity concentration (AC50) is 0.869 µM (active).
